Screens from PubChem.
A selection: hits, their analogues and other compounds. The true share with any hit is near 12%.
AmpC detergent – AmpC beta-lactamase inhibition with detergent present. AmpC hydrolysis of nitrocefin, absorbance 480 nm, 0.01% Triton. Potency, µM (highest dose often 114 µM), hits mostly inhibitors. AID 485294. P00811. 370,000 tested, 0.041% active; note: nearly all actives have a fitted effect of over 25% in size
Target sequence (P00811 whole entry, looked up): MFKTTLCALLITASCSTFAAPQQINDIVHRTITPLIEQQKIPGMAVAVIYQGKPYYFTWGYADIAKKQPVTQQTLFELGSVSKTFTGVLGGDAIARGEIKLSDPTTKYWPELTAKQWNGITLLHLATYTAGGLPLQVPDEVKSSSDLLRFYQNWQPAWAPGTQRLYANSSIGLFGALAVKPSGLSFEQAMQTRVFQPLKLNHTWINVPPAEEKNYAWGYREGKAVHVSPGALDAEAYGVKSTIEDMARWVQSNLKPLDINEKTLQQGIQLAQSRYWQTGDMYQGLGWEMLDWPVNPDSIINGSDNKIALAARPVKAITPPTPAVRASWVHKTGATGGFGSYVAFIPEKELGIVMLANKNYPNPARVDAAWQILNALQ
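20 mM phosphate pH 7.0 + 0.01% (detergent screen) or 0.0001% Triton X-100; 5.3 nM AmpC reagent; cpd preinc 15 min RT; nitrocefin (800 uM stock) to start; A480 q20 s × 4 min; Activity was normalised to no-enzyme and no-compound control wells.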
Pf growth 48h – P. falciparum growth inhibition at 48 hours (one generation); P. falciparum luciferase growth in erythrocytes, 48 h; Potency, µM (highest dose often 28.7 µM), actives largely listed as inhibitors; 310,000 tested, 5.9% active; AID 504832
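Here the parasites carry a stable luciferase gene and grow inside erythrocytes in Albumax-based RPMI medium with compound for one erythrocytic cycle. Activity is scored as loss of luminescent signal.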
SARS PLpro yeast – blocks SARS-CoV papain-like protease in a yeast assay; S. cerevisiae expressing SARS-CoV PLpro, growth rescue; Potency, µM (titrated, usually from 32.9 µM), hits mostly activators; 330,000 tested, 0.19% active; calls by dose curve; note: nearly all actives have a fitted effect of over 55% in size
Sm TGR inh – inhibitors of Schistosoma mansoni thioredoxin glutathione reductase. purified TGR, DTNB reduction, TNB absorbance 405 nm. Potency, µM (series often up to 114 µM), hits mostly inhibitors. 360,000 tested, 3% active. AID 485364. Q962Y6; note: nearly all actives have a fitted effect of over 60% in size
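First, TGR (20 nM dispensed) and NADPH were mixed with compound. Second, a 15 min room-temperature incubation followed. Third, further NADPH and then DTNB were added to start the reaction. Finally, TNB absorbance was monitored kinetically.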
AmpC no deterg – blocks E. coli AmpC beta-lactamase in detergent-free assay. AmpC nitrocefin hydrolysis, absorbance 480 nm, 0.0001% Triton. Potency, µM (series often up to 57.1 µM), usual class: inhibitors. 330,000 tested, 0.52% active. P00811; note: nearly all actives have a fitted effect of over 20% in size
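20 mM phosphate pH 7.0 + 0.01% (detergent screen) or 0.0001% Triton X-100; 5.3 nM AmpC reagent; cpd preinc 15 min RT; nitrocefin (800 uM stock) to start; A480 q20 s × 4 min; Activity was normalised to no-enzyme and no-compound control wells.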
Pf growth 96h – inhibits malaria parasite growth, 96 h | P. falciparum luciferase reporter growth, 96 h | Potency, µM (highest dose often 28.7 µM), hits mostly inhibitors | 320,000 tested, 6.9% active | AID 504834
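Erythrocytes infected with luciferase-expressing P. falciparum were dispensed at 2% hematocrit and 0.05% parasitemia (final), then incubated with compounds 96 hours at 37 C in 5% CO2. Luminescence after detection reagent addition reported growth.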
Hits are given with their value; i = inactive; ? = inconclusive; nt = no result shown; ! = a repeat was not active; [ ] = another dose, or the depositor's remark. Unless noted, calls come from the whole dose curve; as a rule, active = well fitted curve in the direction sought with a large enough effect; inconclusive = small, poorly fitted or top-dose-only effect, or another doubt; inactive = no such curve, though single readings can be large; an effect the other way counts as inactive or inconclusive.

SMILES	AmpC detergent	Pf growth 48h	SARS PLpro yeast	Sm TGR inh	AmpC no deterg	Pf growth 96h
CCOc1ccccc1Oc1cn[nH]c1-c1ccc(OCC(=O)NN)cc1O	i	nt	i	i	i	13µM
O=C1CC(N2CCC(Cc3ccccc3)CC2)C(=O)N1CCc1ccccc1 (stereo not given)	i	nt	i	11.2µM	i	i
CCOC(=O)C1=C(C)N=c2s/c(=C/c3ccc(OCC(=O)O)cc3)c(=O)n2C1c1cc(OC)c(OC)c(OC)c1 (stereo not given)	i	1µM	i	i	i	0.74µM
CC(=O)c1cccc(N2Cc3ccccc3C2=NC(=O)CCl)c1	i	i	i	18µM	i[2.29 µM]	13µM
c1cncc(-c2nc(N3CCOCC3)c3c4c(sc3n2)CCC4)c1	i	?	i	i	i	?
COc1cccc(NC(=O)CSc2nnc(CNC(=O)c3ccco3)n2C)c1	?	i	i	i	i	i
CCOc1ccc(NC(=O)c2cccc(-n3cnnn3)c2)cc1	i	i	i	i	i	i
COc1ccc(Br)c(C(=O)OCC(=O)N2CCC(Cc3ccccc3)CC2)c1	i	13µM	i	i	i	i
N=c1c2c(-c3ccccc3)c(-c3ccccc3)n(Cc3ccccc3)c2ncn1CCO	i	4.1µM	i	i	i	?
O=C(Nc1ccc(Cl)cc1)c1ccc(S(=O)(=O)N2CCOCC2)cc1	i	i	i	i	i	?
O=C(CCc1nnc2ccc(N3CCCCC3)nn12)NCc1ccco1	i	i	i	i	i	?
COc1ccc(OC)c(C(=O)CSc2nccc(-c3ccc(Br)cc3)n2)c1	i	12µM	i	i	?	?
CN(C)CCCN(C(=O)C1=COCCO1)c1nc2ccc(Br)cc2s1	i	?	i	i	i	?
CC(C)(C)C(=O)/C(=C/c1ccncc1)n1cncn1	i	7.4µM	i	nt	i	i
COc1cc2ccccc2cc1C(=O)N1CC(C)CC(C)C1 (stereo not given)	i	0.329µM	i	i	i	0.294µM
CCOC(=O)CC(=O)Nc1ccccc1C(=O)O	i	i	i	i	i	i
COc1ccc(NC(=O)CC2C(=O)N(C)C(=S)N2CCc2ccccc2F)cc1 (stereo not given)	i	i	i	nt	i	i
Cc1ccc2oc(=O)cc(CN3CCOCC3)c2c1	i	i	i	i	i	7.4µM
CC(C)n1c(=O)c(C=Nc2ccc(Cl)cc2)c(O)n(Cc2ccco2)c1=O	i	10µM	i	i	i	1µM
Oc1c(C(c2ccc(Cl)cc2Cl)N2CCN(c3ccccc3)CC2)sc2nc(-c3ccco3)nn12 (stereo not given)	i	nt	nt	i	nt	nt
CCc1ccccc1NC(=O)c1onc(C)c1Cl	i	nt	i	i	i	i
O=C(CCNC(=O)C1CCN(S(=O)(=O)c2ccccc2)CC1)NCCc1cccc(F)c1	i	i	i	i	i	?
O=C(NCCOc1ccccc1F)C1CC(=O)N(Cc2ccccc2)C1 (stereo not given)	nt	nt	i	nt	i	nt
Cc1cccc(CCNC(=O)c2cccc(NC3=NC4CS(=O)(=O)CC4S3)c2)c1 (stereo not given)	?	i	i	i	i	14.7µM
O=S(=O)(c1cc(Cl)ccc1Cl)n1ccnc1	i	i	i	i	i	i
SMILES	AmpC detergent	Pf growth 48h	SARS PLpro yeast	Sm TGR inh	AmpC no deterg	Pf growth 96h
O=C(Cc1ccccc1)OCC(=O)c1ccccc1	i	i	i	i	i	12µM
Cc1nn(-c2ccccc2)c(-c2ccccc2[N+](=O)[O-])c1C(=O)O	i	i	i	i	i	i
CCCn1ccc2c(OCC(=O)NCc3ccccc3Cl)cccc2c1=O	i	nt	nt	i	nt	nt
Cc1cc(C)nc(N(C#N)Cc2ccc(Cl)cc2)n1	i	i	i	i	i	13.1µM
CCN(CC)CCNC(=O)c1ccc(NC(=O)COc2ccc3c(c2)CCC3)cc1	i	?	i	i	i	15µM
COc1cccc(CNC(=O)COC(=O)c2nn(C)c(=O)c3ccccc23)c1	nt	nt	i	nt	i	nt
CC(=O)c1ccc(NC(=O)c2cnn3ccccc23)cc1	?	nt	i	i	i	10.4µM
O=C(c1cccs1)N(Cc1ccco1)c1nc(-c2ccc(F)cc2)cs1	?	13µM	i	i	i	i
O=C(O)c1ccc(Cn2ccc3ccccc32)o1	i	i	i	i	i	i
COc1ccc(-n2nc(C(=O)NCC(=O)Nc3cc(Cl)c(OC)cc3OC)c3ccccc3c2=O)cc1	i	?	i	i	i	i
Cc1ccc2c(c1)C1CN(C)CCC1N2C(=S)NC(=O)c1ccc(Cl)cc1Cl (stereo not given)	?	?	i	i	i	5.9µM
O=C(Nc1ccccc1C(=O)O)c1cc(S(=O)(=O)N2CCOCC2)c(Br)s1	i	i	i	i	i	?
CC(C)(C)C(=O)Nc1ccc(C(=O)OC2CCCCC2)cc1	?	i	i	i	i	nt
CCOC(=O)c1c(C)n(C)c2cc(Br)c(OC)cc12	i	i	i	i	i	i
CCc1ccccc1Nc1nn2c(=O)c3ccc(C(=O)NC4CCC(C)CC4)cc3nc2s1 (stereo not given)	i	nt	nt	i	nt	nt
CC(=O)Nc1ccc(S(=O)(=O)N2CCN(CCN3CCOCC3)CC2)cc1Cl	i	2.1µM	i	i	i	i
C=C(C)CN(CC)c1nc(N)c(C#N)c(CC#N)c1C#N	i	?	i	i	i	?
Nc1nc(SCC(=O)Nc2ccc([N+](=O)[O-])cc2)[nH]c(=O)c1NC(=O)c1ccc(Br)o1	i	i	i	i	i	i
CCOC(=O)c1c(COC(=O)c2ccco2)nc2ccccc2[n+]1[O-]	i	i	i	?	i	i
Cc1cc(C)c2nc(N(CCCN(C)C)C(=O)c3ccc4c(c3)OCCO4)sc2c1	i	10.4µM	i	i	i	7.38µM
Fc1cc(Br)ccc1Nc1c2c(nc3nc(-c4cccs4)nn13)CCCC2	i	nt	nt	i	nt	nt
CCCCCCCNC(=O)C1(CC2CC(c3cccc(Br)c3)=NO2)CCN(C(=O)c2ccccc2)CC1 (stereo not given)	i	13.1µM	i	i	i	?
O=C(N/N=C/c1ccccc1C(=O)O)c1ccc(COc2cccc3cccnc23)cc1	i	i	i	i	i	i
CC1(C(=O)NCc2ccccc2)Oc2ccccc2NC1=O (stereo not given)	i	i	i	i	i	nt
O=C(NCc1nc2ccccc2[nH]1)c1cccc(Cl)c1	i	nt	nt	i	nt	nt
CCc1cccc(Nc2cc(C)nc3ncnn23)c1	?	?	i	i	i	?
CC(=O)OC(C)(C)/C=C/C(=O)[C@](C)(O)C1[C@H](O)C[C@@]2(C)C3CC=C4C(C=C(O[C@@H]5O[C@H](CO)[C@@H](O)[C@H](O)[C@H]5O)C(=O)C4(C)C)[C@]3(C)C(=O)C[C@]12C (stereo not given in full)	nt	nt	i	nt	i	nt
Cc1ccccc1Cn1c(C)c(CNCc2ccccc2)c(C(=O)O)c1C	i	nt	nt	i	nt	nt
